# Compound activity deposited in PubChem by Broad Institute.
# Shown are actives, neighbours in structure and some others; about 3% of the full set was active somewhere.
# C2C12 statin = protects C2C12 myotubes from simvastatin toxicity. rescue of ATP level, % at 7.49 µM. AID 602340. 330,000 compounds, 0.78% hits. ATP luminescence, 48 h; scaled: DMSO 0, geranylgeraniol control 100;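 active = mean ATP rescue above about 67%, or every replicate alone reaching that limit, limit read from the data, passing the limit was not always enough; inconclusive = no clear call, values can overlap the other calls; inactive = mean under the limit and some replicate under it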;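 also: myotubes were challenged with 10 µM simvastatin during compound exposure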
# MITF act = increases MITF-driven TRPM1 promoter luciferase signal. SK-MEL-5 TRPM1-promoter luciferase, 24 h; % of positive control, neutral wells = 0. activation, % at 12.5 µM. 300,000 compounds, 0.75% hits. AID 588334;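 active = mean activation of at least 80% with every replicate also reaching 80%; inconclusive = mean reaches 80% but some replicate falls short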;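 also: 0% = neutral control wells and 100% = parthenolide positive control wells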
# Wnt bcat act = Wnt/beta-catenin pathway activation; Wnt/beta-catenin reporter cell assay, activator, plate reader; activation, % at 9.35 µM; 300,000 compounds, 1.2% hits; in the data active = activation above about 30%, passing the limit was not always enough; inconclusive = no clear call, values can overlap the other calls;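 also: 0% = neutral control wells and 100% = positive control wells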
# esBAF inh = blocks esBAF chromatin remodeling in mouse ES cells | Bmi1-luciferase knock-in reporter, 24 h; 100% = twice the neutral-well signal | reporter increase, % at 12.5 µM | 350,000 compounds, 2% hits | AID 602393; in the data active = activation above about 40%; inconclusive = no clear call, values can overlap the other calls;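 also: 0% = median of the plate's neutral control wells and 100% = double that signal; a rise in the Bmi1 reporter signal indicates esBAF inhibition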
# Starred values were filed as active, the others as inactive; ? = inconclusive; . = not tested or not shown.
SMILES,C2C12 statin,MITF act,Wnt bcat act,esBAF inh
Nc1nonc1C(=O)N/N=C/c1ccc(-c2cccc([N+](=O)[O-])c2)o1,175.5*,.,-1.9,-5.8
CC(O)c1nc2ccccc2n1CCCc1ccccc1 (stereo unspecified),7.7,.,-0.3,5.2
CCOC(=O)c1cnc(-c2ccccc2)nc1N(C)C,-8.3,30.9,.,74.6*
COc1cccc(NC(=O)Nc2nc(-c3ccc(OC)c(OC)c3)cs2)c1,-97.9,-79.7,-7.7,42.7*
C[C@@H]1CN([C@@H](C)CO)C(=O)Cc2cc(NC(=O)c3ccncc3)ccc2O[C@@H]1CN(C)S(=O)(=O)c1ccc(Cl)cc1,22.1,.,.,-3.5
O=C(O)CCC(=O)N1CCN(c2nc3ccccc3s2)CC1,.,-9.1,7.0,0.0
CCOC(=O)c1sc(N/N=C/c2cccc(C)c2)nc1C,-39.6,98.6*,18.3,57.9*
CC(C)COc1ccc(C(=O)Nc2ncn[nH]2)cc1,-21.8,19.6,6.5,44.8*
COC(=O)/C(C(C)=O)=C(\C=C\N(C)C)N(C)C,4.8,0.0,0.4,-7.0
COc1ccc(NC(=O)N(C)C[C@H]2Oc3ccc(NC(=O)Nc4ccccc4)cc3C(=O)N([C@@H](C)CO)C[C@@H]2C)cc1,-4.1,.,.,-1.5
C=CCn1c(SCC(=O)Nc2ccc3c(c2)OCO3)nnc1-c1cc(Br)ccc1O,6.0,-10.7,46.6*,6.1
Cc1cc(-c2nnc(CCC(=O)N(CC3CCC3)CC3CCCO3)o2)no1 (stereo unspecified),5.4,31.9,-0.8,47.0*
C=CCn1c(SCC(=O)Nc2ccc3c(c2)OCO3)nnc1-c1ccccc1,-1.1,0.4,0.4,-8.1
CCc1nc2cc3sc(CC)nc3cc2s1,4.5,64.0,16.1,76.2*
CSc1nc2sc3c(c2c(=O)n1C)CCC3,-4.4,-10.8,-0.5,5.7
O=C(O)c1cccc(N/N=C/c2cc(Br)cc(Br)c2O)c1,3.7,20.6,.,76.9*
O=C(Cc1csc(NC(=O)Nc2ccc(Cl)cc2)n1)NCc1cccnc1,6.1,42.6,11.8,44.6*
CC(C)NC(=O)Nc1ccc2c(c1)C(=O)N([C@H](C)CO)C[C@@H](C)[C@@H](CN(C)C(=O)Nc1ccc(C(F)(F)F)cc1)OCCCC[C@@H](C)O2,.,.,.,-0.2
CO[C@@H]1CN(C)C(=O)c2cc(NC(=O)C3CC3)ccc2OC[C@H](C)NC[C@@H]1C,-7.8,.,.,-1.9
Cc1ccccc1OCc1nc(-c2ccc(NC(=O)c3ccco3)cc2)no1,?,103.0*,-0.6,27.1
Cc1nc(Nc2ccc(C(=O)O)cc2)sc1-c1ccccc1,.,-35.0,1.3,.
CCN1[C@@H]2Cn3c(ccc(C4=CCCC4)c3=O)[C@H]1[C@@H](C(=O)N[C@H](C)c1ccccc1)[C@@H]2CO,-9.1,.,.,-1.6
C[C@H]1CN([C@@H](C)CO)C(=O)c2cc(NS(=O)(=O)c3cccs3)ccc2O[C@H]1CN(C)Cc1ccc2c(c1)OCO2,16.4,.,.,-6.6
COc1cc(/C=C/C(=O)NC(=O)c2ccccc2O)ccc1O,-1.7,83.6*,19.1,?
C[C@H](O)C#Cc1ccc2c(c1)O[C@@H](CN(C)Cc1ccccc1)[C@H](C)CN([C@H](C)CO)S2(=O)=O,-81.4,.,.,-2.9
SMILES,C2C12 statin,MITF act,Wnt bcat act,esBAF inh
COC1=C/C(=C/c2c(O)c(C#N)c3ccccn23)C=CC1=O,3.0,-0.4,34.4*,55.2*
c1ccc(COc2ccc3nocc3c2)cc1,-15.8,117.2*,32.4*,103.9*
C/C(=N\Nc1nccnc1Cl)c1ccc(O)cc1,-5.3,.,4.7,41.6*
CN(C(=O)c1ccco1)c1nc(-c2ccc(Cl)cc2)cs1,-3.6,66.5,8.7,34.6
COC(=O)c1sccc1NC(=O)Nc1cccc(C(C)=O)c1,2.1,1.2,-1.4,1.4
N=c1oc2cc(O)ccc2cc1C(=O)Nc1ccc(Cl)cc1,0.0,53.8,47.4*,57.7*
CCCn1c(=S)[nH]c2cc(C(=O)N3CCN(C(=O)OCC)CC3)ccc2c1=O,8.6,-1.2,-1.2,-4.3
C[C@H]1CN([C@@H](C)CO)C(=O)c2cc(NC(=O)CCC(F)(F)F)ccc2O[C@@H]1CN(C)S(=O)(=O)c1cn(C)cn1,27.7,.,.,-9.8
COC(=O)c1ccccc1NC(=O)C1COc2ccccc2O1 (stereo unspecified),-1.0,44.6,.,8.2
COC(=O)c1sc(S(=O)(=O)Nc2ccc3cn[nH]c3c2)c(C(=O)OC)c1C,117.2*,-15.7,-1.4,-1.1
C[C@@H](O)C#Cc1ccc([C@H]2[C@H](CO)N3CCCCN(C(=O)c4ccncc4)C[C@@H]23)cc1,3.7,.,.,3.8
Fc1ccc(CSc2nnc(CN3CCOCC3)n2-c2ccccc2)c(Cl)c1,102.7*,-10.7,.,-0.2
CC(C)NC(=O)Nc1ccc2c(c1)C(=O)N([C@@H](C)CO)C[C@H](C)[C@H](CN(C)S(=O)(=O)c1cn(C)cn1)OCCCC[C@H](C)O2,.,.,.,-5.0
O=C(Nc1ccccc1C(=O)NC(Cc1ccccc1)C(=O)NC1CCCCCC1)c1ccccc1 (stereo unspecified),118.7*,.,-1.4,6.1
COc1ccc(-c2cnc3c(c2)C(=O)N([C@H](C)CO)C[C@H](C)[C@@H](CN(C)Cc2ccc(C(=O)O)cc2)O3)cc1,-4.7,.,.,1.7
N#Cc1c(/N=C/c2ccc(-c3ccccc3C(=O)O)o2)sc2c1CCCC2,0.2,37.8,8.9,57.1*
C[C@@H]1CN([C@@H](C)CO)S(=O)(=O)c2ccc(C3=CCCC3)cc2O[C@@H]1CN(C)C(=O)c1ccccc1,-63.8,.,.,-3.8
COc1ccc(NC(=O)/C=C/c2ccc(Br)o2)cn1,-0.6,46.1,3.4,27.1
Cc1ccccc1OCc1nc(-c2ccccc2)no1,.,96.7*,.,.
CN1C(=O)c2cc(NC(=O)Nc3ccccc3F)ccc2OC[C@H]2O[C@@H](CC(=O)O)CC[C@@H]21,16.5,.,.,-0.6
CNC(=O)c1sc(-c2ccccc2)nc1C,6.1,28.9,.,7.9
CC(=O)NCCC1CCCCN1C(=O)c1cc(COc2cc(C)ccc2C)on1 (stereo unspecified),4.8,?,22.1,66.3*
CCOCC(=O)Nc1c(C(=O)Nc2ccc3c(c2)OCCO3)oc2ccccc12,.,94.6*,15.4,.
COc1ccc(CNC(=O)C[C@H]2CC[C@@H](NS(=O)(=O)c3cccc(OC)c3)[C@H](CO)O2)cc1,7.5,.,.,0.8
COc1cc2ccccc2cc1C(=O)NC1CCC(C)CC1 (stereo unspecified),-1.8,118.1*,38.1*,56.7*
SMILES,C2C12 statin,MITF act,Wnt bcat act,esBAF inh
CC(C)c1ccc(NC(=O)N2CCOCC2)cc1,-12.7,.,3.4,44.8*
COc1ccc(S(=O)(=O)Nc2ccc3c(c2)C(=O)N([C@H](C)CO)C[C@H](C)[C@@H](CN(C)C(=O)c2ccccc2)OCCCC[C@H](C)O3)cc1,27.7,.,.,2.0
COc1ccc(-c2noc(-c3ccccc3Cl)n2)cc1OC,15.8,85.7*,-0.4,?
O=C(/C=C/c1ccc(O)cc1)c1ccc(O)cc1O,12.0,28.1,24.6,70.0*
O=c1[nH]c(SCc2cccc(Cl)c2)nc2ccccc12,.,1.9,-0.3,.
Cc1ccc(SCC(=O)Nc2ccc(N3CCN(C)CC3)c(F)c2)cc1,-0.8,.,40.1*,30.4
O=C(O)CCc1ccc(-c2ccc(Br)cc2)n1-c1cccc(O)c1,-0.1,-24.9,17.3,72.6*
